Laboratory results taken from PubChem BioAssay AID938 (National Center for Advancing Translational Sciences (NCATS), 2007).
Several values for one entry are separate records, joined by “and”; a condition that tells them apart may be missing. Identical values can stand only once. The whole screen tested about 73,000 compounds, of which about 1,800 (2.5%) were called active. A call without a number means that no potency is given here. Another 13% or so got no clear call; they are omitted. The full list was thinned out, with actives kept by preference. Unmarked numbers belong to inactive results. Calls come from the whole dose curve; as a rule, active = well fitted activation curve with a large enough effect; inconclusive = small, poorly fitted or top-dose-only effect; inactive = no such curve, though single readings can be large or run the other way.

Assay: qHTS Assay for Agonists of the Thyroid Stimulating Hormone Receptor: Activators of Intracellular cAMP Concentrations in Parental HEK 293; note: nearly all actives have a fitted effect of over 55% in size
Conditions: parental HEK293 CNG cAMP sensor, membrane potential fluorescence; series mostly up to 57.1 µM
Outline: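 Counterscreen for endogenous-receptor signalling: CNG-channel HEK 293 cells report cAMP rise by membrane depolarization. After 60 min dye equilibration with 100 uM RO 20-1724, compounds incubated 30 min before bottom-read fluorescence at 590 nm.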
Potency is the fitted concentration of half-maximal effect.

Compound	Potency	activation
Cc1ccc(-c2nn(CC(C)(C)C)c3ncnc(N)c23)cc1	inactive	
N#CCCN1CCN(S(=O)(=O)c2ccc(S(=O)(=O)NC3CC3)cc2)CC1	inactive	
CO[C@H]1COC(=O)[C@H](Cc2ccccc2)NC(=O)C/C=C\[C@@H](C)[C@H](OC)COC(=O)C/C=C\[C@@H]1C		25.1% [at 11.4 µM]
Cc1nc2c(c(=O)n1Cc1ccco1)c1nc3ccccc3nc1n2Cc1ccccc1	inactive	
CCCCOC(=O)NCN1C(=O)C2C3C=CC(C3)C2C1=O (centres undefined)	inactive	
O=C(CN1C(=O)CSc2ncccc21)N1CCOCC1	inactive	
O=C(CSc1nnc(-c2cnccn2)n1Cc1ccco1)c1ccc(Cl)c(Cl)c1	25.1 µM (active)	
O=C(CN1CCN(c2ccccc2F)CC1)c1ccc2c(c1)OCO2	inactive	
O=C(NCc1ccccc1)[C@H]1C[C@@H]1[C@H](NP(=O)(c1ccccc1)c1ccccc1)c1ccccc1	inactive	
N#Cc1cc2[nH]c(=O)c(=O)[nH]c2cc1[N+](=O)[O-]	inactive	
COc1ccccc1Nc1ncnc2c1oc1ccccc12	31.6 µM (active)	
Cc1ccccc1NC(=O)c1cc(S(=O)(=O)N2CCOCC2)cs1	inactive	
O=C(Cn1nc(C(F)(F)F)c2c1CCC2)NCc1ccc(F)cc1	inactive	
CN1CCc2nc(-c3ccccc3)c(-c3ccccc3)cc2C1		0.173% [at 11.4 µM]
COC(=O)[C@@]1(Cc2ccc(F)cc2)[C@@H]2[C@@H](CC(=O)[C@H]2CC(=O)C(=O)N2CCCC2)CN1C(=O)c1ccccc1	inactive	
COC(=O)[C@@]1(Cc2ccc(F)cc2)[C@H]2c3cc(C(=O)N4CCCC4)n(C[C@H](O)CO)c3C[C@H]2CN1C(=O)c1ccccc1	inactive	
COc1ccccc1NC(=O)C1=C(C)Nc2nnnn2C1c1cccc(Br)c1 (centres undefined)	inactive	
Cc1ccc(S(=O)(=O)Cn2nnnc2CN2CCN(Cc3ccc4c(c3)OCO4)CC2)cc1	inactive	
COc1ccc(OCc2cccc(C(=O)N3CCCC3)c2)cc1	inactive	
Cc1cccc(C2c3c(n(C)c(=O)n(C)c3=O)N=C3c4ccccc4C(=O)C32)c1 (centres undefined)	inactive	
COc1cccc(Cn2c(=O)c(C)nc3cnc(Oc4ccccc4)nc32)c1	12.6 µM (active)	
COc1ccc(-c2nc(CS(=O)CC(=O)N3CCc4ccccc4C3)c(C)o2)cc1 (centres undefined)	inactive	

Compound	Potency	activation
Cc1ccc2nc(S(=O)(=O)O)[nH]c2c1	inactive	
Fc1ccc2nc(-c3ccccc3)nc(SCc3nnc(-c4ccccc4)o3)c2c1	inactive	
CCn1nc(NC(=O)c2ccco2)c2cc3ccc(C)cc3nc21	inactive	
N/C(=N\c1nc2ccccc2o1)NC(=O)C(Cc1ccccc1)N1C(=O)c2ccccc2C1=O (centres undefined)	inactive	
COc1ccccc1CNc1ncncc1-c1cccc(NS(C)(=O)=O)c1	inactive	
O=C1C(c2ccccn2)=[N+]([O-])c2ccccc21	inactive	
CCC[C@@H]1C[C@@]1(CCC)[C@@H](NC(=O)c1ccccc1)c1ccc(C(=O)OC)cc1	7.94 µM (active)	
COc1cccc(Cn2c(=O)c(-c3ccccc3)nc3cnc(OC)nc32)c1	inactive	
O=S(=O)(c1cccs1)N1CCN(Cc2ccccc2)CC1	inactive	
O=C(c1cnccn1)N1CCC2(CCN(Cc3cc(C(F)(F)F)cc(C(F)(F)F)c3)CC2)CC1	inactive	
O=C1C[C@@H](O)[C@@H](O)[C@H]2[C@@H]3C(=O)N(Cc4ccc5c(c4)OCO5)C(=O)[C@@H]3CC[C@H]12		0.478% [at 11.4 µM] and -2.17% [at 11.4 µM]
CC(C)C(c1nnnn1C1CCCC1)N1CCN(c2ccccc2F)CC1 (centres undefined)	15.8 µM (active)	
CCc1ccc2oc(=O)cc(CN3CCCCC3C)c2c1 (centres undefined)	25.1 µM (active)	
CCC(C)(C)N=C(NC#N)Nc1cccnc1	inactive	
CCC(=O)Nc1ccccc1N1CCN(S(C)(=O)=O)CC1	inactive	
CC(C)(C)NC(=O)c1cc(NC(=O)c2ccco2)cc(NC(=O)c2ccco2)c1	inactive	
C=CCn1c(COc2ccccc2)nnc1SCC(=O)NCC(=O)OCC	inactive	
COc1ccc(C2C(C(=O)Nc3ccccc3OC)=C(C)Nc3nnnn32)c(OC)c1 (centres undefined)	inactive	
COc1ccc(NC(=O)CSc2nnc(-c3cccs3)n2Cc2ccco2)cc1OC	inactive	
O=C(O)CSCc1nc2ccccc2s1	inactive	
Oc1ccc2ccccc2c1C=NCc1c(O)ccc2ccccc12		1.97% [at 11.4 µM]
O=C(c1ccco1)N1CCN(C(=O)C2c3ccccc3Oc3ccccc32)CC1	inactive	

Compound	Potency	activation
Cc1cc(C)n(C(=O)c2ccc(C)c(S(=O)(=O)N3CCOCC3)c2)n1	inactive	
Cc1ccc(-c2nc(CS(=O)CC(=O)N3CCN(c4ncccn4)CC3)c(C)o2)cc1 (centres undefined)	inactive	
COC(=O)[C@@H]1CC[C@H](C)[C@@H](c2ccc(C)cc2)N1C(=O)c1ccc(/C=N\O[C@@H](C)c2cn([C@H](CO)Cc3ccccc3)nn2)cc1		9.66% [at 11.4 µM] and 5.24% [at 11.4 µM]
NC(=O)CSC1=Nc2ccccc2C2=NC(CCC(=O)NCc3ccc(F)cc3)C(=O)N12 (centres undefined)	inactive	
COc1ccc(-c2nn3c(-c4ccccc4)nnc3s2)cc1OC	inactive	
C1CCC2OC2C1 (centres undefined)	inactive	
CCc1ccc(-c2nnn(Cc3nc4ccccc4s3)n2)cc1	15.8 µM (active)	
Cc1ccnc(N)c1	inactive	
CC[C@@H]1Cc2cc(O)ccc2C2=C1c1ccc(O)cc1C[C@H]2CC	6.31 µM (active)	
Cc1cccc(CC(=O)Nc2c3c(nn2-c2cccc(Cl)c2)CS(=O)C3)c1 (centres undefined)	10 µM (active)	
COC(=O)c1ccc(COC(=O)c2c(C)nn(Cc3ccccc3Cl)c2Cl)o1	15.8 µM (active)	
COC(=O)C1(C)C=CCN1C(=O)c1ccccc1 (centres undefined)	inactive	
O=C(c1cc(C(F)(F)F)cc(C(F)(F)F)c1)N1CCC2(CCCN(c3ccccn3)C2)CC1	25.1 µM (active)	
CC(=O)N1CCC2(CCCN(c3ncccn3)C2)CC1	inactive	
O=C(CC(Cc1ccccc1)C(=O)O)NCCc1ccc2c(c1)OCO2 (centres undefined)	inactive	
CCN(CC)C(=O)CCC(=O)Nc1ccc(C(=O)OC)cc1	inactive	
CCC1Oc2ccc(Cl)cc2N(CC(=O)O)C1=O (centres undefined)	inactive	
CCS(=O)(=O)N1CCN(C(=O)c2cccs2)CC1	inactive	
CCOc1cccc(-c2nnc3sc(COc4ccc(OC)cc4)nn23)c1	31.6 µM (active)	
O=C(c1ccncc1)N1CCC2(CCCN(C(c3ccccc3)c3ccccc3)C2)CC1	10 µM (active)	
